# Screen size: about 5,500 compounds; about 2,000 (36%) were called active. About 18% were inconclusive and are not listed. The list shows a part of the results. Values without a mark were called inactive. No stated cut-off is given here; in the data, active means normalized growth mostly below about 0.91 (no sharp cut-off); inconclusive means no clear call, values can overlap the other calls; inactive means mostly above about 0.92.
# Assay: chemical genetic growth profiling, strain panel (AID 1159580);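 further: tested at 20 µM; growth read once vehicle control cultures reached saturation at 30 °C; 1 = growth at the plate median or of vehicle wells; lower values mean less growth of the strain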
# Details: S. cerevisiae deletion strains, growth OD
compound,measurement,setting,value
CC1(C)C(=O)N(CCN2CCC(C(=O)c3ccc(F)cc3)CC2)c2ccccc21,normalized growth,"locus YAL013W, strain DEP1, hits give low values",0.998
same,normalized growth,"locus YAL040C, strain CLN3, hits give low values",1.01
same,normalized growth,"locus YCL061C, strain MRC1 (second series), hits give low values",0.999
same,normalized growth,"locus YDR150W, strain NUM1, hits give low values",0.998
same,normalized growth,"locus YDR363W, strain ESC2, hits give low values",0.992
same,normalized growth,"locus YER002W, strain NOP16, hits give low values",1.01
same,normalized growth,"locus YGR229C, strain SMI1, hits give low values",0.993
same,normalized growth,"locus YNL128W, strain TEP1, hits give low values",1.03
same,normalized growth,"locus YNL175C, strain NOP13, hits give low values",1.02
same,normalized growth,"locus YNL197C, strain WHI3, hits give low values",1.02
same,normalized growth,"locus YNL224C, strain SQS1, hits give low values",1.02
same,normalized growth,"locus YNL322C, strain KRE1, hits give low values",1
same,normalized growth,"locus YOR083W, strain WHI5 (second series), hits give low values",0.969
same,normalized growth,"locus YPL055C, strain LGE1, hits give low values",0.982
CC1C(c2ccccc2)N(C)C(c2ccccc2)CC1(O)c1ccc(F)cc1 (stereo not given),normalized growth,"locus YAR019C, strain CDC15, hits give low values",0.988
same,normalized growth,"locus YBL105C, strain PKC1, hits give low values",0.991
same,normalized growth,"locus YBR135W, strain CKS1, hits give low values",0.99
same,normalized growth,"locus YBR136W, strain MEC1, hits give low values",0.994
same,normalized growth,"locus YBR160W, strain CDC28, hits give low values",0.995
same,normalized growth,"locus YDL017W, strain CDC7, hits give low values",0.997
same,normalized growth,"locus YDL028C, strain MPS1, hits give low values",1
same,normalized growth,"locus YDL101C, strain DUN1, hits give low values",0.986
same,normalized growth,"locus YDL108W, strain KIN28, hits give low values",1.01
same,normalized growth,"locus YDL132W, strain cdc53, hits give low values",0.989
same,normalized growth,"locus YDL214C, strain PRR2, hits give low values",0.976
same,normalized growth,"locus YDR052C, strain DBF4, hits give low values",0.995
same,normalized growth,"locus YDR054C, strain cdc34, hits give low values",0.993
same,normalized growth,"locus YDR226W, strain ADK1, hits give low values",0.992
same,normalized growth,"locus YDR477W, strain SNF1, hits give low values",0.992
same,normalized growth,"locus YER123W, strain YCK3, hits give low values",0.934
same,normalized growth,"locus YER133W, strain GLC7, hits give low values",0.995
same,normalized growth,"locus YFL009W, strain cdc4, hits give low values",0.989
same,normalized growth,"locus YFL029C, strain CAK1, hits give low values",0.99
same,normalized growth,"locus YFR003C, strain YPI1, hits give low values",0.999
same,normalized growth,"locus YFR019W, strain FAB1, hits give low values",0.996
same,normalized growth,"locus YFR028C, strain CDC14, hits give low values",0.984
same,normalized growth,"locus YGR040W, strain KSS1, hits give low values",0.997
same,normalized growth,"locus YGR052W, strain FMP48, hits give low values",1.11
same,normalized growth,"locus YGR092W, strain DBF2, hits give low values",0.968
same,normalized growth,"locus YHR030C, strain SLT2, hits give low values",1.26 [resistant] (active)
same,normalized growth,"locus YHR079C, strain IRE1, hits give low values",1.14
same,normalized growth,"locus YHR082C, strain KSP1, hits give low values",1.13
same,normalized growth,"locus YHR205W, strain SCH9, hits give low values",0.979
same,normalized growth,"locus YIL147C, strain SLN1, hits give low values",1
same,normalized growth,"locus YJL095W, strain BCK1, hits give low values",1.1
same,normalized growth,"locus YJL128C, strain PBS2, hits give low values",0.952
same,normalized growth,"locus YJL157C, strain FAR1, hits give low values",0.972
same,normalized growth,"locus YJR016C, strain ILV3, hits give low values",0.989
same,normalized growth,"locus YJR066W, strain TOR1 (second series), hits give low values",0.983
same,normalized growth,"locus YJR066W, strain TOR1, hits give low values",1.13
same,normalized growth,"locus YKL048C, strain ELM1, hits give low values",0.982
same,normalized growth,"locus YKL067W, strain YNK1, hits give low values",0.98
same,normalized growth,"locus YKL101W, strain HSL1, hits give low values",0.99
same,normalized growth,"locus YKL193C, strain SDS22, hits give low values",0.994
same,normalized growth,"locus YKL203C, strain TOR2, hits give low values",1.06
same,normalized growth,"locus YLR113W, strain HOG1, hits give low values",1.04
same,normalized growth,"locus YLR133W, strain CKI1, hits give low values",0.98
same,normalized growth,"locus YLR403W, strain SFP1, hits give low values",0.99
same,normalized growth,"locus YML070W, strain DAK1, hits give low values",0.973
same,normalized growth,"locus YMR001C, strain CDC5, hits give low values",0.982
same,normalized growth,"locus YMR205C, strain PFK2 (second series), hits give low values",0.989
same,normalized growth,"locus YMR277W, strain FCP1, hits give low values",0.997
same,normalized growth,"locus YNL006W, strain LST8, hits give low values",0.977
same,normalized growth,"locus YNL020C, strain ARK1, hits give low values",0.984
same,normalized growth,"locus YNL161W, strain CBK1, hits give low values",1
same,normalized growth,"locus YNL183C, strain NPR1, hits give low values",1.14
same,normalized growth,"locus YNL207W, strain RIO2, hits give low values",0.999
same,normalized growth,"locus YNL222W, strain SSU72, hits give low values",0.99
same,normalized growth,"locus YNL307C, strain MCK1 (second series), hits give low values",0.987
same,normalized growth,"locus YOL078W, strain AVO1, hits give low values",0.992
same,normalized growth,"locus YOL136C, strain PFK27, hits give low values",0.99
same,normalized growth,"locus YOR061W, strain CKA2, hits give low values",0.972
same,normalized growth,"locus YOR119C, strain RIO1, hits give low values",1.04
same,normalized growth,"locus YOR231W, strain MKK1, hits give low values",1.1
same,normalized growth,"locus YOR329C, strain SCD5, hits give low values",0.992
same,normalized growth,"locus YPL031C, strain PHO85, hits give low values",0.984
same,normalized growth,"locus YPL153C, strain RAD53, hits give low values",0.983
same,normalized growth,"locus YPL204W, strain HRR25, hits give low values",1
same,normalized growth,"locus YPL209C, strain IPL1, hits give low values",1
same,normalized growth,"locus YPL256C, strain CLN2, hits give low values",1.1
same,normalized growth,"locus YPR025C, strain CCL1, hits give low values",0.995
same,normalized growth,"locus YPR106W, strain ISR1, hits give low values",0.999
same,normalized growth,"locus YPR111W, strain DBF20, hits give low values",0.99
same,normalized growth,"strain NNK1, hits give low values",0.998
same,normalized growth,"strain TSCII, hits give low values",0.987

# Source: PubChem BioAssay AID1159580 (chemical genetic matrix, 2015)
